Screening data (PubChem)
Most compounds without a hit are left out; they make up all but 17% or so of the library.
TDP1 cell CPT: growth inhibition of DT40 Tdp1-/-;hTDP1 cells with camptothecin (screen for TDP1 inhibitors); chicken DT40 Tdp1-/-;hTDP1 cells + 20 nM CPT, ATP luminescence, 48 h; Potency, µM (top dose mostly 46.2 µM), for inactives: at the highest dose activity change, negative = growth inhibition, most hits filed as inhibitors; 420,000 tested, 12% active; further: on the % scale 0 is the no-effect control and ±100 the full control effect; nearly all actives have a fitted effect of over 55% in size
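Cell growth measured by CellTiter-Glo luminescence after a minimum 48 h, 37 C compound exposure with 20 nM CPT in Tdp1-knockout DT40 cells stably expressing hTDP1, seeded 400/well; qHTS titration format.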
ClpP mod: qHTS Assay for Activators of ClpP; purified B. subtilis ClpP, FRET peptide cleavage, 20 min; 340,000 tested, 1.9% active; ATP-dependent Clp protease proteolytic subunit (Bacillus subtilis (strain 168)), P80244; AID 651965, 2013; Potency, µM (doses to about 57.5 µM), without a hit: at the top dose activity change, negative = active; active means well fitted falling curve with a large enough effect; inconclusive means small, poorly fitted or top-dose-only effect; inactive means no such curve, though single readings can be large or run the other way; further: the source files actives as falling curves though it sought activators and does not explain the sign; nearly all actives have a fitted effect of over 65% in size
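Buffer: 100 mM Tris/HCl pH8, 100 mM KCl, 0.05% low protease BSA, 2.5% glycerol, 0.01% Tween-20. ClpP 10 microg/mL final; 20 min RT; delta FRET normalized to ADEP and DMSO controls.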
TDP1 inh: blocks human tyrosyl-DNA phosphodiesterase 1. Q9NUW8. recombinant TDP1, AlphaScreen DNA substrate cleavage. Potency, µM (titrated, usually from 130 µM), for the others: top-dose activity change, negative = inhibition, hits mostly inhibitors. 350,000 tested, 0.28% active; further: on the % scale 0 is the no-effect control and ±100 the full control effect; nearly all actives have a fitted effect of over 40% in size
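Enzyme-compound mixtures sat 15 min at room temperature, followed by a 5 min reaction with 15 nM final substrate and 10 min with AlphaScreen beads. Recombinant human Tdp1 was used at 1 nM final.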
DT40 TDP1 no CPT: qHTS for Inhibitors of human tyrosyl-DNA phosphodiesterase 1 (TDP1): qHTS in cells in absence of CPT; DT40 Tdp1-/- hTDP1 cells, no CPT, ATP luminescence, 48 h; Potency, µM (titrated, usually from 46.2 µM), without a hit: at the highest dose activity change, negative = growth inhibition, hits mostly inhibitors; 420,000 tested, 15% active; AID 686978, 2013; further: on the % scale 0 is the no-effect control and ±100 the full control effect; nearly all actives have a fitted effect of over 55% in size
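Growth kinetics read by CellTiter-Glo luminescence after ≥48 hr at 37 °C. Cells: DT40 Tdp1-/- stably carrying human TDP1, 400 per well, compound exposure in the absence of CPT (DMSO vehicle).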
Numbers without * were called inactive; ? = inconclusive; / = not tested or not shown; [ ] = another dose, or the depositor's remark. Unless noted, the call rests on the fitted dose curve; in most records, active means well fitted curve in the direction sought with a large enough effect; inconclusive means small, poorly fitted or top-dose-only effect, or another doubt; inactive means no such curve, though single readings can be large; an effect the other way counts as inactive or inconclusive. Potency means the concentration at half of the fitted maximal effect.

SMILES	TDP1 cell CPT	ClpP mod	TDP1 inh	DT40 TDP1 no CPT
CCOc1ccc(CCNC(=O)CS(=O)(=O)Cc2nc(-c3ccccc3F)oc2C)cc1	?	4.2%	1.4%	11.6µM*
CCC(CO)Oc1cc(NCc2ccccc2O)c2ncn(C(C)C)c2c1 (stereo not given)	14.6µM*	-4.7%	7.5%	18.4µM*
O=C(O)c1cccc(-n2cccc2/C=C2/NC(=O)N(c3cccc(Cl)c3)C2=O)c1	14.0%	/	?	-1.2%
CCc1ccc(S(=O)(=O)c2nnn3c2nc(N2CCC(C)CC2)c2cc(Cl)ccc23)cc1	18.4µM*	-2.7%	-1.0%	10.3µM*
O=S(=O)(/C=C/c1ccccc1)Oc1ccccc1	25.9µM*	-0.7%	-6.6%	16.4µM*
CSc1ccccc1OCc1cc(C(=O)N2CCN3CCCC3C2)no1 (stereo not given)	-18.1%	-0.5%	2.6%	0.9%
O=C(CC[C@H]1O[C@@H](n2ccc(=O)[nH]c2=O)[C@H](O)[C@@H]1O)N[C@H](Cc1ccccc1)C(=O)NCc1cccs1	0.3%	-1.9%	/	20.7%
CC1(C(=O)NS(=O)(=O)c2ccc(Cl)cc2)CCN1C(=O)C/C=C/c1ccccc1 (stereo not given)	-3.4%	2.1%	/	-10.9%
Cc1ccc2nc(-c3cccc(Br)c3)c(Cc3ccccn3)n2c1	20.6µM*	4.6%	/	?
Cc1ccc(-c2cc(C(=O)Nc3c(C(=O)c4ccccc4)oc4ccccc34)no2)cc1F	7.3%	-26.8%	5.7%	-16.6%
CCN(c1ccc(OC)cc1)S(=O)(=O)c1ccc2c(c1)CC(C)N2C(=O)C1CC1 (stereo not given)	20.6µM*	0.1%	1.4%	18.4µM*
Cc1n[nH]c(C)c1S(=O)(=O)N1CCC(C(=O)Nc2cccc(F)c2)CC1	?	-3.6%	0.6%	-1.5%
Cc1cc(OCC(=O)N2CCN(c3ccccn3)CC2)cc(C)c1Br	?	?	2.6%[56.1 µM]	16.4µM*
COc1cccc(/C=N/Nc2nc3ccccc3[nH]2)c1O	18.4µM*	-4.9%	12.3%	23.1µM*
O=S(=O)(c1ccccc1)n1ccc(-c2cnc(-c3ccccc3)s2)n1	?	14.1µM*	2.0%	?
CN(C(=O)c1ccc(Cl)cc1)c1ccc(OCC(=O)Nc2cc(C(=O)O)ccc2Cl)cc1	-1.1%	2.1%	/	24.5%
O=C(O)c1cc(-c2ccco2)nn1-c1ccc(Cl)cc1	?	3.3%	14.1µM*	-1.1%
COc1cccc(C(NC(C)=O)c2nc(-c3cccc(C#N)c3)cs2)c1 (stereo not given)	29.1µM*	-1.1%	/	?
CCCn1c(C)cc(C(=O)CN2C(=O)c3ccccc3S2(=O)=O)c1C	?	1.0%	/	9.2µM*
CCCSCCCNC(=O)C1CCCN(C(=O)c2cnn(-c3ccccc3)c2-n2cccc2)C1 (stereo not given)	?	-1.4%	2.5%	?
O=C(CCCCCN1C(=O)[C@@H]2Cc3ccccc3CN2C1=O)Nc1cccc(F)c1	?	0.8%	-0.1%	14.6µM*
CCOc1cc(NCc2ccccc2)c2ncn(C(C)C)c2c1	?	0.2%	12.5%	23.1µM*
Cc1cccc(C(=O)OCN2C(=O)c3ccccc3C2=O)c1[N+](=O)[O-]	-1.2%	1.5%	5.5%	7.3%
CCOC(=O)N1CCC(NC(=O)c2ccc3c(c2)N(CC)CCS3)CC1	20.6µM*	4.0%	/	?
Cc1ccc(NC(=O)c2nc[nH]c2C(=O)NCCCCCCNC(=O)c2[nH]cnc2C(=O)Nc2ccc(C)cc2)cc1	?	-15.5%	3.3%	?
SMILES	TDP1 cell CPT	ClpP mod	TDP1 inh	DT40 TDP1 no CPT
CCc1cc(=O)[nH]c(SCc2nc(-c3ccc(C(F)(F)F)cc3)no2)n1	23.1µM*	1.3%	0.0%	16.4µM*
COCC(=O)Oc1cc(-c2ccc(C)cc2C)c(OC(=O)COC)c(-c2ccc(C)cc2C)c1	10.3µM*	3.4%	/	9.2µM*
Cc1cc2cc(CN(CCN(C)C)C(=S)NCc3ccco3)c(=O)[nH]c2cc1C	?	/	1.2%	13µM*
CCc1ccc(CN(C(=O)c2ccc(OC)cc2)C2CCS(=O)(=O)C2)cc1 (stereo not given)	?	-2.0%	6.3%	?
CC(=O)c1ccc(NC(=O)c2cccc(NC(=O)N3CCSc4ncccc43)c2)cc1	-2.2%	-25.5%	-5.6%	-25.2%
COc1ccccc1CNC(=O)C1CCN(c2nnc(C)c3c(C)n(-c4ccccc4)nc23)CC1	16.4%	4.3%	5.1%	-22.5%
CC1CCN(C(=O)Cn2cc(SCC(=O)NCc3ccccc3)c3ccccc32)CC1	?	-3.6%	0.0%	?
Cc1c(C(=O)Nc2nccs2)oc2ccc(Br)cc12	?	-26.6%	-10.5%	?
COc1ccc(N2CCN(C(=O)C3CCN(S(=O)(=O)c4cn(C)cn4)CC3)CC2)cc1	-4.9%	-8.7%	-3.8%	3.3%
CCCCN1C2CCCC1CC(NC(=O)c1cccc(OC)c1)C2 (stereo not given)	-3.3%	-0.7%	/	-3.8%
CCOc1cc(N2CCOCC2)c(OCC)cc1NC(=O)CN1CCCC1	9.9%	-1.1%	-7.9%	-5.4%
COc1ccc(CCNC(=O)c2cn(C)c3ccc(S(=O)(=O)N(C)C)cc3c2=O)cc1OC	-5.4%	-1.4%	7.0%	?
O=C(c1cn(Cc2ccccc2)nc1-c1ccccc1)N1CCN(c2ccccn2)CC1	5.8µM*	-26.6%	1.0%[56.1 µM]	5.8µM*
CN1CCN(C(CNC(=O)c2c(F)cccc2F)c2ccc3c(c2)OCO3)CC1 (stereo not given)	4.5%	-2.5%	3.3%	-9.9%
Cc1ccc2[nH]c(=O)c(CN(CCCN(C)C)C(=O)Nc3ccc(Cl)cc3)cc2c1	7.08µM*	-11.8%	4.0%	6.31µM*
CCCc1nc2ccccc2c(=O)n1CCc1ccccc1	13µM*	-0.8%	/	9.2µM*
O=C1N(Cc2ccccc2)CC2(Br)COCOC12O (stereo not given)	2.31µM*	-3.5%	/	3.26µM*
CCc1ccc(S(=O)(=O)c2nnn3c2nc(NCc2cccs2)c2sccc23)cc1	?	28.2µM*	5.1%	?
Cc1ccc2[nH]c3c(=O)n(Cc4ccco4)cnc3c2c1	5.9%	/	/	-8.6%
COc1ccc(NC(=O)c2ccc(NC(=O)CN3CCN(c4ccccc4O)CC3)cc2)cc1	18.4µM*	1.4%	/	18.4µM*
COc1ccc(S(=O)(=O)Nc2cccc(S(=O)(=O)N3CCCCCC3)c2)cc1	-5.9%	2.0%	0.0%	?
CC(C)N(Cc1ccccc1)C(=O)C1CCCN(c2ncnc3c2nc2n3CCCCC2)C1 (stereo not given)	?	2.6%	3.3%	18.4µM*
COc1ccc(CN2CCN(Cc3cccn3-c3ncccn3)CC2CCO)c(C)c1C (stereo not given)	?	-1.0%	/	9.2µM*
O=C(NC1=NCCS1)c1cc(-c2cccnc2)nc2ccccc12	16.4µM*	4.1%	-5.1%	20.6µM*
CC1CCN(C(=O)Cn2cc(SCC(=O)NCc3ccc(F)cc3)c3ccccc32)CC1	?	-1.0%	5.1%	20.6µM*
Cc1nc2ccc(NS(=O)(=O)c3ccc4c(c3)OCCO4)cc2s1	1.84µM*	1.4%	3.3%	1.46µM*
